From PubChem BioAssay come the findings set out here.

The structures appear in SMILES notation. Activity calls are given as the source filed them. Unless noted, how the calls were made is not given here.

Experiment [1] deals with Wnt5a (protein binding on small-molecule microarray). Put plainly: small molecules binding Wnt5a protein – biophysical, small-molecule microarray, 635/667 nm fluorescence, primary screen (AID 1142).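 Further: fluorescence read at 667 nm with signal to noise per printed feature.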 Conditions: 635 nm fluorescence, higher = more signal.
Experiment [2] can be described thus: ATP-based viability of Huh7 replicon cells – cell-based, CellTiter-Glo luminescence, basal, 48 h, cytotoxicity control for HCV replication inhibitor project, primary screen (AID 1143).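 Further: Huh7 hepatoma cells carrying a hepatitis C replication reporter with no stimulus; test concentration not given here.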 Conditions: higher = more signal, called active from +8 up or from −8 down.
Experiment [3] is described as follows: Pseudomonas biofilm growth suppression – PAO1 strain, BacTiter-Glo luminescence, LB-PBS, primary screen (AID 1144). Conditions: P. aeruginosa PAO1 biofilm, 12 h, higher = more signal.
The nature of experiment [4]: basal CRE-LacZ reporter activity in PC12 – cell-based, unstimulated, primary screen (AID 1145). To be noted: no forskolin, luminescence, 4.5 h, higher = more signal, called active from +8 up or from −8 down.
Experiment [5] can be described thus: forskolin-driven CRE-LacZ activity in PC12 – cell-based, CRE-LacZ reporter, forskolin-stimulated, primary screen (AID 1146).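 Further: PC12 cells with 6xCRE LacZ reporter stimulated by forskolin 10 µM; beta-galactosidase reporter signal reflecting CREB driven transcription.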 To be noted: luminescence, 4.5 h, higher = more signal, called active from +8 up or from −8 down.
The target of experiment [6] is Streptavidin (Streptomyces avidinii) (UniProt P22629). Put plainly: compounds binding control protein streptavidin – biophysical, small-molecule microarray, 635/667 nm fluorescence, artefact control for SMM compound annotation, primary screen (AID 1147).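 Further: signal reflects streptavidin binding to arrayed compounds as a control protein.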 Conditions: higher = more signal.
Experiment [7] can be described thus: probe aInhba binding on compound microarray – biochemical, small-molecule microarray, 635/667 nm fluorescence, primary screen (AID 1148).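 Further: score merges 667nm spot fluorescence with signal-to-noise for antibody binding to printed compounds.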 Conditions: higher = more signal.
For experiment [8], the target named is Torsin-1A (Homo sapiens) (UniProt O14656). Put plainly: TOR1A wild-type binding on microarray – cell lysate, small-molecule microarray, lysate, 635/667 nm, primary screen (AID 1149). To be noted: COS7 hTOR1A-WT lysate, 635 nm fluorescence, higher = more signal.
Experiment [9] has the same target. The experiment is described as follows: torsin A mutant lysate binding on microarrays – cell lysate, small-molecule microarray, COS7 lysate, 635/667 nm fluorescence, primary screen (AID 1150).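 Further: score pools 667 nm emission and signal to noise measuring lysate protein binding.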 To be noted: COS7 hTOR1A mutant lysate, 635 nm fluorescence, higher = more signal.
For experiment [10], the system named is Sonic hedgehog protein (Shh). The experiment is described as follows: Sonic hedgehog microarray binding compounds – biochemical, small-molecule microarray, 635/667 nm fluorescence, primary screen (AID 1151).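 Further: Shh protein binding to compounds spotted on small-molecule microarray slides; score combines spot fluorescence intensity with signal-to-noise across triplicate slides.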 To be noted: 635 nm fluorescence, higher = more signal.

Chain of Streptavidin (Streptomyces avidinii) (P22629 whole entry, looked up): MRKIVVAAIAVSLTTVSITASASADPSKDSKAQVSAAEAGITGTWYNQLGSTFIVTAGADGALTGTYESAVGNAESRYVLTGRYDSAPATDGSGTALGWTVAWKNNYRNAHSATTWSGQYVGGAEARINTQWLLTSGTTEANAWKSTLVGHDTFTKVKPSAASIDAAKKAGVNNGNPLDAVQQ
Chain of Torsin-1A (Homo sapiens) (O14656 whole entry, looked up): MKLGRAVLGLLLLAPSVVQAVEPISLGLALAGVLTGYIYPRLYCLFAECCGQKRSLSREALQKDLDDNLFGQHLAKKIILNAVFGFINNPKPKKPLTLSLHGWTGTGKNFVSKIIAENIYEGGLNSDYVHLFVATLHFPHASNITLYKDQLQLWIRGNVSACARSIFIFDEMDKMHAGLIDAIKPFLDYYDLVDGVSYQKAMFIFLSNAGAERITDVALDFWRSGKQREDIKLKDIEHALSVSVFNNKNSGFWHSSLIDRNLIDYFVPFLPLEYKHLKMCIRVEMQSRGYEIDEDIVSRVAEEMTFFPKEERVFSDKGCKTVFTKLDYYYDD

Regarding `CCCCC(O)C1C=CC2C(=O)N(C)C(=O)C2N1N(c1ccccc1)c1ccccc1` (stereo not given), the composite z-score in experiment [1] is 0.29; in experiment [6], 0.971; in experiment [7] it was 0.0075; with Torsin-1A (Homo sapiens) [8], 0.14; with Torsin-1A (Homo sapiens) [9], 0.464; in [10], 0.471. The z-score was -0.975 (inactive) in experiment [2], 0.092 (inactive) in experiment [3], 1.59 (inactive) in experiment [4] and 0.281 (inactive) in [5].

On to `COC(=O)c1c(CC[C@@H](CO)NC(=O)N2CCC[C@H]2Cn2cc(C3(O)CCCCC3)nn2)oc(C(C)=O)c1C(=O)OC`, for which the composite z-score is -0.0505 in experiment [1]; 0.429 in experiment [6]; -0.0448 in experiment [7]; 0.666 with Torsin-1A (Homo sapiens) [8]; 0.895 with Torsin-1A (Homo sapiens) [9]; 1.44 in experiment [10]. Further, the z-score in [2] was -0.257 (inactive); in [3] it was -0.156 (inactive); in [4], 0.498 (inactive); in experiment [5], 0.306 (inactive).

On to `C=C[C@@H](CO)N(Cc1ccc(OC)cc1)S(=O)(=O)c1ccc(Br)cc1`, for which the composite z-score was -0.0447 in [1]; 0.396 in [6]; -0.154 in experiment [7]; 1.16 with Torsin-1A (Homo sapiens) [8]; 1.13 with Torsin-1A (Homo sapiens) [9]; -0.0145 in experiment [10]. The z-score in experiment [2] was -3.07 (inactive); in [3], -0.445 (inactive); in experiment [4] it was -0.104 (inactive); in experiment [5] it was -0.895 (inactive).
